Data on 61 compounds can be found in PubChem BioAssay AID1259313 (Sanford-Burnham Center for Chemical Genomics, 2017).

Among all 340,000 compounds or so, about 8,500 (2.5%) were called active.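 How the source made its calls: active means melting temperature shift of at least 10% of the positive control shift, at one fixed dose; inactive means the rest.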 For the sample, actives were picked, then their nearest neighbours and some compounds at random.

This experiment concerns Glutamate receptor ionotropic, NMDA 3A (GRIN3A) ligand-binding domain. The experiment in a line: NR3A LBD thermal stabilization by compounds – biophysical, differential scanning fluorimetry, uHTS, primary screen (AID 1259313). The note with it: at 25 µM, active compounds read high, 0% = protein alone, 100% = glycine-bound protein. On the technique in general: In DSF a fluorescence change marks the thermal transition of the protein.
As to `Cc1ccc(NC(=O)Nc2ccccc2)c(Br)c1`, the Tm shift relative to glycine control was -0.75% (inactive).

For the compound `O=c1[nH]c(CSc2ncc(-c3ccc(F)cc3)n2Cc2ccco2)nc2ccccc12`, the Tm shift relative to glycine control is -0.27% (inactive).

As to `Cc1nn(C)cc1/C=C1\CCC/C(=C\c2cn(C)nc2C)C1=O`, the Tm shift relative to glycine control was -1.19% (inactive).

Regarding `O=C(Nc1nnc(COc2ccccc2)s1)Nc1ccccc1F`, the Tm shift relative to glycine control is 1.33% (inactive).

Take `CC(=O)c1c(C)[nH]c(C(=O)OCC(=O)Nc2sc3c(c2C#N)CCCC3)c1C`: the Tm shift relative to glycine control was 4.13% (inactive).

With `CCCc1ccc(OCCNC(=O)c2ccccc2Br)cc1`, the Tm shift relative to glycine control was -0.74% (inactive).

For the compound `COCC(=O)Nc1ccc(Br)cc1`, the Tm shift relative to glycine control was -2.19% (inactive).

Turning to `O=C(OCc1ccc(-c2ccccc2)cc1)c1cccc(O)c1`, the Tm shift relative to glycine control was 9.28% (inactive).

Take `CCOc1ccccc1-c1cc(C(=O)N2CCOCC2)c2ccccc2n1`: the Tm shift relative to glycine control is 12.6% (active).

As for `COc1cccc(/C=N/NC(=O)c2[nH]nc3c2CCc2ccccc2-3)c1O`, the Tm shift relative to glycine control is 20.4% (active).

For the compound `CCC(=O)Nc1nc(C)c(C(=O)Nc2cccc(Cl)c2)s1`, the Tm shift relative to glycine control was 0.19% (inactive).

As to `CCOC(=O)N1CCN(C(=O)CSc2nnc(-c3c[nH]c4ccccc34)n2CCOC)CC1`, the Tm shift relative to glycine control is 0.55% (inactive).

In the case of `O=C(Nc1nnc(SCc2c(Cl)cccc2Cl)s1)C1CCCO1` (stereo unspecified), the Tm shift relative to glycine control was 1.89% (inactive).

`CSc1nc2c(c(=O)[nH]1)C(c1cccc(Cl)c1Cl)CC(=O)N2` (stereo unspecified): the Tm shift relative to glycine control is -1.69% (inactive).

Regarding `CCNS(=O)(=O)c1ccc(NC(=O)Nc2cccc(OC)c2)cc1`, the Tm shift relative to glycine control is 29.6% (active).

For the compound `O=C(CC1SC(N2CCOCC2)=NC1=O)Nc1ccccc1F` (stereo unspecified), the Tm shift relative to glycine control was -1.22% (inactive).

`COc1cccc(CC2(CO)CCCN(CC3=Cc4cc(OC)ccc4OC3)C2)c1` (stereo unspecified): the Tm shift relative to glycine control was -4.46% (inactive).

On to `CCC1([N+](=O)[O-])COC(c2ccc(C)cc2)OC1` (stereo unspecified), for which the Tm shift relative to glycine control was -10.1% (inactive).

For the compound `C=CCN1C(=O)C(O)(CC(=O)c2ccc(Cl)cc2)c2ccccc21` (stereo unspecified), the Tm shift relative to glycine control was -2.1% (inactive).

Take `O=C(N/N=C/c1cccc(OCc2ccccc2)c1)c1ccc(Br)o1`: the Tm shift relative to glycine control was -4.34% (inactive).

On to `O=C(CCCN1C(=O)CSc2ncccc21)N1CCN(c2cccc(C(F)(F)F)c2)CC1`, for which the Tm shift relative to glycine control was -1.45% (inactive).

Regarding `c1ccc(-c2c[nH]c(-c3ccccc3)c2)cc1`, the Tm shift relative to glycine control was 17.4% (active).

`Oc1c(Br)cc(/C=N/NC(=S)NCC2CCCO2)cc1Br` (stereo unspecified): the Tm shift relative to glycine control is 1.71% (inactive).

Take `O=C(C[n+]1ccc2c(c1)nnn2-c1ccccc1)c1ccc(Cl)cc1`: the Tm shift relative to glycine control was -2.3% (inactive).

As to `CN(C(=O)c1cccc(NC(=O)Cc2ccc(NC(=O)C3CCCN(C(=O)C4CC4)C3)cc2)c1)C1CC1` (stereo unspecified), the Tm shift relative to glycine control is 1.17% (inactive).

For the compound `O=C(CN1C(=O)C2C3C=CC(C3)C2C1=O)Nc1nc(-c2ccccn2)cs1` (stereo unspecified), the Tm shift relative to glycine control was 17.6% (active).

Regarding `O=C(NN=Cc1ccccc1O)NN=Cc1ccccc1O`, the Tm shift relative to glycine control was 29.9% (active).

For `COC(C(=O)NCc1ccccc1C)c1ccccc1` (stereo unspecified), the Tm shift relative to glycine control was -0.62% (inactive).

Take `Cc1cc(C)cc(NC(=O)c2cccc(NC(=O)C3C4CC5OC(=O)C3C5C4)c2)c1` (stereo unspecified): the Tm shift relative to glycine control is 3.21% (inactive).

Turning to `COc1ccc(S(=O)(=O)N2CCN(C(=O)N(C)C)C2C)cc1` (stereo unspecified), the Tm shift relative to glycine control is -2.39% (inactive).

For the compound `O=C(COc1ccc(/C=N/NC(=O)c2ccc(O)cc2)cc1)Nc1ccc([N+](=O)[O-])cc1`, the Tm shift relative to glycine control is 7.26% (inactive).

On to `CCOC(=O)CCc1c(C)c2ccc(OCc3nn[nH]n3)c(C)c2oc1=O`, for which the Tm shift relative to glycine control was -2.57% (inactive).

In the case of `O=[N+]([O-])c1ccc2[nH]c3c(c2c1)CCCC3O` (stereo unspecified), the Tm shift relative to glycine control was 5.4% (inactive).

Take `O=C(CCn1nnc2ccccc21)OCC(=O)c1ccc([N+](=O)[O-])cc1`: the Tm shift relative to glycine control is -0.44% (inactive).

As for `COc1cccc(/C=N/Nc2ncc(C(F)(F)F)cc2Cl)c1O`, the Tm shift relative to glycine control is 24.2% (active).

Turning to `CCc1ccnc(NS(=O)(=O)c2ccc3c(c2)OCCO3)c1`, the Tm shift relative to glycine control was -2.2% (inactive).

`O=C(COc1ccc(-n2cnnn2)cc1)Nc1ccccc1Cl`: the Tm shift relative to glycine control is -3.66% (inactive).

In the case of `COc1ccc2c(CC(=O)OCC(=O)NC(N)=O)coc2c1`, the Tm shift relative to glycine control was -1.31% (inactive).

As to `N#C/C(=C\N1CCOCC1)S(=O)(=O)c1ccc(Cl)cc1`, the Tm shift relative to glycine control was -0.42% (inactive).

With `CCOC(=O)c1sc(-c2cccc([N+](=O)[O-])c2)cc1N`, the Tm shift relative to glycine control was 20.4% (active).

On to `CC(=O)Nc1ccc(NC(=O)COc2ccc(S(=O)(=O)NC(C)c3ccccc3)cc2)cc1` (stereo unspecified), for which the Tm shift relative to glycine control is 0.44% (inactive).

Consider `O=C(Nc1ccccc1Cl)/C(Cl)=C(\Cl)S(=O)c1ccccc1` (stereo unspecified), for which the Tm shift relative to glycine control is 11.6% (active).

For the compound `CC12CCC(C(=O)N(NC(=O)c3ccccc3O)C1=O)C2(C)C` (stereo unspecified), the Tm shift relative to glycine control is 2.74% (inactive).

Regarding `Nn1c(SCc2ccccc2)nnc1C1CCCCC1`, the Tm shift relative to glycine control was 1.23% (inactive).

With `CCOCCOC(=O)C1=C(C)N(C)C(=O)NC1c1ccccc1F` (stereo unspecified), the Tm shift relative to glycine control is -1.72% (inactive).

For `Cc1ccc2nc(-c3ccc(NC(=O)c4cccnc4)cc3)oc2c1`, the Tm shift relative to glycine control was 24% (active).

Take `COc1cccc(-n2cc3c(c2-c2ccccc2)c(=O)n(C)c(=O)n3C)c1`: the Tm shift relative to glycine control is -1.71% (inactive).

In the case of `CCOC(=O)CN(C)S(=O)(=O)c1ccc(-c2cc(C(=O)OC)sc2C(F)(F)F)cc1`, the Tm shift relative to glycine control is -0.21% (inactive).

Turning to `O=C(Nc1ccc(N2CCOCC2)cc1)c1ccc(-c2ccccc2[N+](=O)[O-])o1`, the Tm shift relative to glycine control is -2.01% (inactive).

For the compound `Cc1ccc(N2CCN(S(=O)(=O)N(C)C)CC2)cc1Cl`, the Tm shift relative to glycine control is 1.66% (inactive).

As to `COc1ccccc1NC(=O)Nc1nc(CC(=O)Nc2ccccc2F)cs1`, the Tm shift relative to glycine control was 27.7% (active).

For `COc1ccc(CNC(=O)c2ccc(Br)s2)cc1OC`, the Tm shift relative to glycine control is 1.11% (inactive).

Take `N#Cc1cccc(CSc2nnc(CCCO)n2-c2ccccc2)c1`: the Tm shift relative to glycine control was -2.26% (inactive).

Turning to `C(=N\Nc1ccc2ccccc2n1)/c1ccc2c(c1)OCO2`, the Tm shift relative to glycine control is -7.73% (inactive).

`Cc1scc(C(=O)NNC(=S)NCC(C)C)c1C`: the Tm shift relative to glycine control was -0.09% (inactive).

As to `Cc1cc(C)nc(-n2nc(C)cc2NC(=O)c2ccc(F)cc2F)n1`, the Tm shift relative to glycine control was -2.66% (inactive).

With `O=C(CN1C(=O)CC(c2ccccc2)=Nc2ccccc21)NC1CCCCC1`, the Tm shift relative to glycine control was 300% (active).

As to `Cc1cc(C)n(S(=O)(=O)c2cccc([N+](=O)[O-])c2)n1`, the Tm shift relative to glycine control was -0.54% (inactive).

In the case of `Cc1ccc(NC(=O)CN2CCC3(O)CCCCC3C2c2ccc3c(c2)OCO3)c(C)c1` (stereo unspecified), the Tm shift relative to glycine control was 1.39% (inactive).

With `COc1ccc(-c2noc(C(C)NS(=O)(=O)c3ccc(NC(C)=O)cc3)n2)cc1` (stereo unspecified), the Tm shift relative to glycine control was -8.89% (inactive).

Take `COc1ccc(F)c(-c2nc(CN3CCC(c4ccccc4)CC3)c(C)o2)c1`: the Tm shift relative to glycine control was -0.88% (inactive).
